Measured values published in PubChem BioAssay (NCI).
The panel holds about 83,000 compounds, 20% with a hit somewhere; the sample as a whole holds those more often.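 Testing used 96-well plates and a 48-hour single-concentration exposure. Example: -40 means 40% of the starting cells died.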 Values without a mark were called inactive. Activity calls are given as the source filed them. How the source made its calls: active means growth percent below 10; inactive means the rest.

What was measured:
Experiment in all cases: NCI-60 one-dose screen, 48 h (100 = growth as untreated, 0 = no growth, -100 = all killed)
Conditions in all cases: 10 µM unless noted
T-47D breast = tested on: T-47D breast
BT-549 breast = tested on: BT-549 breast
MDA-MB-435 melanoma = tested on: MDA-MB-435 melanoma
SW-620 colon = tested on: SW-620 colon
MCF7 breast = tested on: MCF7 breast
HCT-116 colon = tested on: HCT-116 colon
HCC-2998 colon = tested on: HCC-2998 colon
KM12 colon = tested on: KM12 colon
MDA-MB-468 breast = tested on: MDA-MB-468 breast

Row | Compound | growth (T-47D breast) [%] | growth (BT-549 breast) | growth (MDA-MB-435 melanoma) [%] | growth (SW-620 colon) | growth (MCF7 breast) | growth (HCT-116 colon) | growth (HCC-2998 colon) | growth (KM12 colon) | growth (MDA-MB-468 breast)
1 | COc1ccc2[nH]c(O)c(N=NC(=O)COc3ccc(NC(=O)Nc4ccccc4)cc3)c2c1 | 27.1 | -36.4% (active) | 56.9 | 38.4% | 23.7% | 29.3% | 34.9% | -46.2% (active) | 13%
2 | COC(OC)C1=C(C)OC(N)=C(C#N)C12C(=O)Nc1ccccc12 (centres undefined) | 100 | 123% | 94.8 | 85.5% | 60.7% | 100% | 106% | 95.3% | 85.9%
3 | Clc1ccc(-c2ccc(OCCCN3CCN(c4ccncc4)CC3)cc2)cc1 | 15.6 | 75.4% | 33.5 | -8.83% (active) | -1.15% (active) | -28.8% (active) | 21.2% | 61.4% | -9.68% (active)
4 | C#C[C@]1(O)CC[C@H]2[C@@H]3CC=C4c5sc(-c6ccc([N+](=O)[O-])cc6)nc5CC[C@]4(C)[C@H]3CC[C@@]21C | 24.9 | 36.8% | 26.7 | -12.5% (active) | 0.614% (active) | 0.46% (active) | -49.2% (active) | -27.1% (active) | -17.8% (active)
5 | COc1ccccc1C(=O)NN1C(=O)/C(=C/C2=Cc3ccccc3OC2)SC1=S | 104 | 83.6% | 110 | 114% | 92.9% | 95.7% | 117% | 99.5% | 115%
6 | CC(=O)OCC1OC(OC2C(COC(C)=O)OC(n3cc(COc4ccc5ccc(=O)oc5c4)nn3)C(OC(C)=O)C2OC(C)=O)C(OC(C)=O)C(OC(C)=O)C1OC(C)=O (centres undefined) | 103 | 101% | 101 | 106% | 90.9% | 106% | 108% | 103% | 108%
